PMC7862700, “An all-to-all approach to the identification of sequence-specific readers for epigenetic DNA modifications on cytosine”

Legend:
Test in all cases: DAPPL (digital affinity profiling via proximity ligation, sequencing); 10 mM Tris-HCl pH 7.5, 50 mM NaCl, 1 mM DTT, 4% glycerol, room temperature, 30 min; GST-TFs on glutathione beads, 16-mer random dsDNA library, 0.1% formaldehyde crosslink after washing; high values mean tight binding
[1] = molecular target: T1, FLI1 (Homo sapiens, UniProt Q01543 1-452); details: protein: recombinant; tags: N-terminal GST; dsDNA, one strand shown
T1 sequence: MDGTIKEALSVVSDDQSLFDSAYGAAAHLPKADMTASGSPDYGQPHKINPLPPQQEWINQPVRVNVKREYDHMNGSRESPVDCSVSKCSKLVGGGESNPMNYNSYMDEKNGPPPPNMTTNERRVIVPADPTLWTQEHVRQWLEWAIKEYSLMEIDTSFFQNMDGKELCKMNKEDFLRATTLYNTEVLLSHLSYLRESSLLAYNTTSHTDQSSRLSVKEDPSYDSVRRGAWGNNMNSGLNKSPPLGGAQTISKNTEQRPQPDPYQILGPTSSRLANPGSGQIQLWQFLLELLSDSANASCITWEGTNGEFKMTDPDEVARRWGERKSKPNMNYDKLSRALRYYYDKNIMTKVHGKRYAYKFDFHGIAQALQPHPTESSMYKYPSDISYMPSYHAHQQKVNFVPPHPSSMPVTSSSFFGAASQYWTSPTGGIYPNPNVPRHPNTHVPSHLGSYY
How it was run: (§1)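 Human transcription factors carrying a GST fusion were produced in yeast, bound to glutathione beads, tagged with DNA barcodes and pooled together with a tag-only sample. Each pool was held with 200 nmole of a random double-stranded 16-mer DNA library in Tris/NaCl/DTT/glycerol buffer for 30 min at room temperature, then washed, crosslinked in 0.1% formaldehyde, proximity-ligated with BsaI/T4 ligase (1 h, 37 °C), PCR-amplified and sequenced on an Illumina NextSeq500. Binding signal is the read frequency of each hexamer for a given factor divided by its frequency in the tag-only sample.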

[2] = molecular target: T2, ELK1 (Homo sapiens, UniProt P19419 1-428); details: protein: recombinant; tags: N-terminal GST; dsDNA, one strand shown
T2 sequence: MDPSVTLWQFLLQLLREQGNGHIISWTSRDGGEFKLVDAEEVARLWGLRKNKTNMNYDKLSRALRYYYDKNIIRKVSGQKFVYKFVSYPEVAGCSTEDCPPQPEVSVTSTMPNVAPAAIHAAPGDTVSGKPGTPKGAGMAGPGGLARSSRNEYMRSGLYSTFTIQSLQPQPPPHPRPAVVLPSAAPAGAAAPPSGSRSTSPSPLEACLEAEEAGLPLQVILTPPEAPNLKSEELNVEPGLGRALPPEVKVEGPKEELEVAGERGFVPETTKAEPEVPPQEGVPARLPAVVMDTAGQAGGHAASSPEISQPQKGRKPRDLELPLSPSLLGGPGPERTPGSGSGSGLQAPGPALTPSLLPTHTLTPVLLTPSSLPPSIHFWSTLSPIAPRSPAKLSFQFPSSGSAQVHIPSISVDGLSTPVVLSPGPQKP
How it was run: as §1

[3] = molecular target: T3, GABPA (Homo sapiens, UniProt Q06546 1-454); details: protein: recombinant; tags: N-terminal GST; dsDNA, one strand shown
T3 sequence: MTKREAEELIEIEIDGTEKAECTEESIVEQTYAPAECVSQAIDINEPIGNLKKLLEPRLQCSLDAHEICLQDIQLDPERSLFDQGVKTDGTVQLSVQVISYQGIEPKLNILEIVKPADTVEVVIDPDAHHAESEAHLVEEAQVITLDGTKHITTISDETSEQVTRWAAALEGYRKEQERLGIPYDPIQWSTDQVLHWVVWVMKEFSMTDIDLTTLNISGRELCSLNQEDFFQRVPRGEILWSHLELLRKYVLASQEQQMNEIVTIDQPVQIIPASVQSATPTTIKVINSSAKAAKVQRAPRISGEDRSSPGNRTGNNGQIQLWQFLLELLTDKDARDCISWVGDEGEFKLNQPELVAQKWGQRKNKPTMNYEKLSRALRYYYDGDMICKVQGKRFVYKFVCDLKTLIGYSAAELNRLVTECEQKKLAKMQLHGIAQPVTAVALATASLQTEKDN
How it was run: as §1

[4] = molecular target: T4, ERG (Homo sapiens, UniProt P11308 1-479); details: protein: recombinant; tags: N-terminal GST; dsDNA, one strand shown
T4 sequence: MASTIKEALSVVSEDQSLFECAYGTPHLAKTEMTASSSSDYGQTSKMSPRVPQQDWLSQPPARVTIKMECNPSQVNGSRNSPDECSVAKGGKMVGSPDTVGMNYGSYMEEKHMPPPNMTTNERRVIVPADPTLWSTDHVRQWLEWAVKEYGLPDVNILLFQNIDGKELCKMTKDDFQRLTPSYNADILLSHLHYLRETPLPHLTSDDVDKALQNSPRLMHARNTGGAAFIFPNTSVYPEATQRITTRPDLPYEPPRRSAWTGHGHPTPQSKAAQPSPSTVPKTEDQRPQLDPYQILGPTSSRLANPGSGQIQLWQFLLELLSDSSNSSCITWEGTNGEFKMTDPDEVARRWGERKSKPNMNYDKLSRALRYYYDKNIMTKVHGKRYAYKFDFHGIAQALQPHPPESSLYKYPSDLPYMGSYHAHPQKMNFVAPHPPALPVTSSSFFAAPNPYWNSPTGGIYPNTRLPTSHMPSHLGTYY
How it was run: as §1

[5] = molecular target: ELF1 (Homo sapiens, UniProt P32519 1-619); details: protein: recombinant; tags: N-terminal GST; dsDNA, one strand shown
How it was run: as §1

[6] = molecular target: T5, EHF (Homo sapiens, UniProt Q9NZC4 1-300); details: protein: recombinant; tags: N-terminal GST; dsDNA, one strand shown
T5 sequence: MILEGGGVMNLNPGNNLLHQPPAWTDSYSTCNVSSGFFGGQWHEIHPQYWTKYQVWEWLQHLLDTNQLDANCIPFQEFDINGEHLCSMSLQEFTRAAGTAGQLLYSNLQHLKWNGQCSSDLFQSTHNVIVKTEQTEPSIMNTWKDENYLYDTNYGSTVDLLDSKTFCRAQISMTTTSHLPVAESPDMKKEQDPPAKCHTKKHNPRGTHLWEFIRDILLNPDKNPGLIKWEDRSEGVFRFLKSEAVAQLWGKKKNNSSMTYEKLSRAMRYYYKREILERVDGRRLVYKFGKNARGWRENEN
How it was run: as §1

[7] = molecular target: SPI1 (Homo sapiens, UniProt P17947 1-270); details: protein: recombinant; tags: N-terminal GST; dsDNA, one strand shown
How it was run: as §1

[8] = molecular target: SPIB (Homo sapiens, UniProt Q01892 1-262); details: protein: recombinant; tags: N-terminal GST; dsDNA, one strand shown
How it was run: as §1

[9] = molecular target: T6, ELK3 (Homo sapiens, UniProt P41970 1-407); details: protein: recombinant; tags: N-terminal GST; dsDNA, one strand shown
T6 sequence: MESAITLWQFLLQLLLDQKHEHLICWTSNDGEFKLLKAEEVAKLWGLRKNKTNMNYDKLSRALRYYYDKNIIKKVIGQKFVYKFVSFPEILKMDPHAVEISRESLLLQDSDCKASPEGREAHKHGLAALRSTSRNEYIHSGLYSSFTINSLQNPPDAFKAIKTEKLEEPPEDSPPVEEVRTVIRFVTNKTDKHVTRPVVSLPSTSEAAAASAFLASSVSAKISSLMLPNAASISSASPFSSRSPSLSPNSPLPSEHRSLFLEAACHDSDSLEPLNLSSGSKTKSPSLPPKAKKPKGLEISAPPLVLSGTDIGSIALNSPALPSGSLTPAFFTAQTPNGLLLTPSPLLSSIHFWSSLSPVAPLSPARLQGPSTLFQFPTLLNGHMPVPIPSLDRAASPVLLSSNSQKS
How it was run: as §1

[10] = molecular target: T7, FEV (Homo sapiens, UniProt Q99581 1-238); details: protein: recombinant; tags: N-terminal GST; dsDNA, one strand shown
T7 sequence: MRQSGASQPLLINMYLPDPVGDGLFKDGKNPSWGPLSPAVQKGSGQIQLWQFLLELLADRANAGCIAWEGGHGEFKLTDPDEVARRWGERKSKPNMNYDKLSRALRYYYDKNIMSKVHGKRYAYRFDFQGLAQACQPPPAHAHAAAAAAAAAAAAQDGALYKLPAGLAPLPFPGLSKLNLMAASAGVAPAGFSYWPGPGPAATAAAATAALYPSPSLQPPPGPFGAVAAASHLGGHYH
How it was run: as §1

[11] = molecular target: ETV5 (Homo sapiens, UniProt P41161 1-510); details: protein: recombinant; tags: N-terminal GST; dsDNA, one strand shown
How it was run: as §1

[12] = molecular target: HSF1 (Homo sapiens, UniProt Q00613 1-529); details: protein: recombinant; tags: N-terminal GST; chain copies: 3; dsDNA, one strand shown
How it was run: as §1

[13] = molecular target: T8, SPIC (Homo sapiens, UniProt Q8N5J4 1-248); details: protein: recombinant; tags: N-terminal GST; dsDNA, one strand shown
T8 sequence: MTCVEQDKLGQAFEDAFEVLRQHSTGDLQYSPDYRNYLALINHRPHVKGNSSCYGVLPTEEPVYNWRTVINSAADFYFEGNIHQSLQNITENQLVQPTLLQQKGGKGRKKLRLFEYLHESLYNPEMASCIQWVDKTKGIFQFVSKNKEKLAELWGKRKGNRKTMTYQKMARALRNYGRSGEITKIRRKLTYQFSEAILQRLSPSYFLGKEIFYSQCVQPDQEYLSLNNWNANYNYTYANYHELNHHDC
How it was run: as §1

[14] = molecular target: ELF4 (Homo sapiens, UniProt Q99607 1-663); details: protein: recombinant; tags: N-terminal GST; dsDNA, one strand shown
How it was run: as §1

[15] = molecular target: T9, ELK4 (Homo sapiens, UniProt P28324-2 1-405); details: protein: recombinant; tags: N-terminal GST; dsDNA, one strand shown
T9 sequence: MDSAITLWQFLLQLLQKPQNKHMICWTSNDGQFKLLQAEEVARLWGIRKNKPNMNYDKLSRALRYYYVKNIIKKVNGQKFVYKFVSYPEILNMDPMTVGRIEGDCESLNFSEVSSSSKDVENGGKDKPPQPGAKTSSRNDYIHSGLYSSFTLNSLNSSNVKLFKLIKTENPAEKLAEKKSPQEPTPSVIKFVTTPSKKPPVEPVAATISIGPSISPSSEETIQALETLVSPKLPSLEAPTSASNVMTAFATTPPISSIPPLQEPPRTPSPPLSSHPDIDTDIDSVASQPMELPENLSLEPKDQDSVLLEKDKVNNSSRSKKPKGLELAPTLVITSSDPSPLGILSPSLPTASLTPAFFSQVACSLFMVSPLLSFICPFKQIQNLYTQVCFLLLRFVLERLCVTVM
How it was run: as §1

[16] = molecular target: T10, ELF3 (Homo sapiens, UniProt P78545 1-371); details: protein: recombinant; tags: N-terminal GST; dsDNA, one strand shown
T10 sequence: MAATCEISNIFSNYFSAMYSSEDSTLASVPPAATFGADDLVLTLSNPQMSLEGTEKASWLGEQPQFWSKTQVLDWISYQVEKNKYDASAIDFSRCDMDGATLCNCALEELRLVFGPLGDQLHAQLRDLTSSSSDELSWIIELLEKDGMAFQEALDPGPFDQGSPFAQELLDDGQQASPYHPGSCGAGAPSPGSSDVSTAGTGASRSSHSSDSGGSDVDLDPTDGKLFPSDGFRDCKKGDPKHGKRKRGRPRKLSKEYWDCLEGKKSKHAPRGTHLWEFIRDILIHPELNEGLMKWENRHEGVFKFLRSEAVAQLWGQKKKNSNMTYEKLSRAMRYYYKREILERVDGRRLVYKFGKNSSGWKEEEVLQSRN
How it was run: as §1

[17] = molecular target: CRX (Homo sapiens, UniProt O43186 1-299); details: protein: recombinant; tags: N-terminal GST; dsDNA, one strand shown
How it was run: as §1

[18] = molecular target: ETV1 (Homo sapiens, UniProt P50549 1-477); details: protein: recombinant; tags: N-terminal GST; dsDNA, one strand shown
How it was run: as §1

ETV1, sequence (P50549 whole entry): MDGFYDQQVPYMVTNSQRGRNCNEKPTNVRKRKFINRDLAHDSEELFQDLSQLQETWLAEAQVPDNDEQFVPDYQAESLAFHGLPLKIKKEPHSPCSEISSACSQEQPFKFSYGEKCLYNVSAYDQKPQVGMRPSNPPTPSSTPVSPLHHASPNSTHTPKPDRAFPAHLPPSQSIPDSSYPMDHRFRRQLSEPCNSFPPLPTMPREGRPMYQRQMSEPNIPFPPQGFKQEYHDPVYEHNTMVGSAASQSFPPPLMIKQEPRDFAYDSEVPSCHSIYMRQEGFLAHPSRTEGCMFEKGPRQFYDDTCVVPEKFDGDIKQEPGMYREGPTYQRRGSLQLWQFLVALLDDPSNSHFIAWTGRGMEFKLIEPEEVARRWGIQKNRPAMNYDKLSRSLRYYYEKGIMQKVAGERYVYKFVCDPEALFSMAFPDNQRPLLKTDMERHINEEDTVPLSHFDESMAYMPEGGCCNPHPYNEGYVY
ETV5, sequence (P41161 whole entry): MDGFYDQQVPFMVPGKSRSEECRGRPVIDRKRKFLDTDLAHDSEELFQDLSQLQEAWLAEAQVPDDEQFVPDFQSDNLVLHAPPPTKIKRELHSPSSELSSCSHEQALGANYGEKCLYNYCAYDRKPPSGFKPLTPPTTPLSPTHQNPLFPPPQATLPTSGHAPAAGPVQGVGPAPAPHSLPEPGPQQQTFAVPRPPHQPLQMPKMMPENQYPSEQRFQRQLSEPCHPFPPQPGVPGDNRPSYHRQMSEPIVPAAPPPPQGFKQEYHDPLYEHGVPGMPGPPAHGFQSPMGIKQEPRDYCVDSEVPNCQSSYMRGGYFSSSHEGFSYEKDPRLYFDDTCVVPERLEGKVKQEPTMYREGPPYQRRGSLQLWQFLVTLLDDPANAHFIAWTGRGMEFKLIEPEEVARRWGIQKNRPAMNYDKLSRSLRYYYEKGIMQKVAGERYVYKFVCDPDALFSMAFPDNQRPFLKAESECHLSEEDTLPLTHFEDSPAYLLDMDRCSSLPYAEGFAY
CRX, sequence (O43186 whole entry): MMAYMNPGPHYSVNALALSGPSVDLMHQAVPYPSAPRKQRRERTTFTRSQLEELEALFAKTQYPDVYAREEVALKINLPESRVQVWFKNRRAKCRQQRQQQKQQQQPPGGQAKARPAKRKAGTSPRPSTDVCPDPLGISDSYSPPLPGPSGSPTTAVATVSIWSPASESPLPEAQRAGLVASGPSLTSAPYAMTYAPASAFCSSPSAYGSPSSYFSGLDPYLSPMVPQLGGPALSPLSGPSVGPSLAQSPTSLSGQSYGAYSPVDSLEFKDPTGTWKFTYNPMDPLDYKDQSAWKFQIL
SPIB, sequence (Q01892 whole entry): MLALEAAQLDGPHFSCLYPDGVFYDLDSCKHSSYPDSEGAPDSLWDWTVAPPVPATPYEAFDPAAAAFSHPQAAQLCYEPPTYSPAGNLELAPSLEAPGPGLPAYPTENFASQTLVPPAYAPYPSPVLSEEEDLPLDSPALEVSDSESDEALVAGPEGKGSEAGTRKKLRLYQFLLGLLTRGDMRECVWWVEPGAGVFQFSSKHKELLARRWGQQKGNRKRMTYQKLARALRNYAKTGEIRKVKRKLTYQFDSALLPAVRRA
ELF1, sequence (P32519 whole entry): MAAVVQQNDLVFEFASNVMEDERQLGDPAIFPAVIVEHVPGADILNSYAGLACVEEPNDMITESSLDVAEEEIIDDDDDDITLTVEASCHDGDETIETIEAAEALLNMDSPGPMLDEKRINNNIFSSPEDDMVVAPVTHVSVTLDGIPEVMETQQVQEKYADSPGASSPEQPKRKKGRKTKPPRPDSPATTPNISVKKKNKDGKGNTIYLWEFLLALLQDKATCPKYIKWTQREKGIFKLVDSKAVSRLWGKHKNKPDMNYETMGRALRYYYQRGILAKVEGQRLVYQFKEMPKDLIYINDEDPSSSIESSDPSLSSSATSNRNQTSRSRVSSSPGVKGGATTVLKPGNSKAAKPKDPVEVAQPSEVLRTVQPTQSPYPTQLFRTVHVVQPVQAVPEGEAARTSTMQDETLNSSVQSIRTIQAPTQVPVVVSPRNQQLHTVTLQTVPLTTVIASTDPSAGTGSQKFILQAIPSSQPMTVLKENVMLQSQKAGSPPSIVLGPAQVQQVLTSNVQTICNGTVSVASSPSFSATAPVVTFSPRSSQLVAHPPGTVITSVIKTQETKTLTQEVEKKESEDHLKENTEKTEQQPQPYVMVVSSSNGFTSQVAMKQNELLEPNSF
HSF1, sequence (Q00613 whole entry): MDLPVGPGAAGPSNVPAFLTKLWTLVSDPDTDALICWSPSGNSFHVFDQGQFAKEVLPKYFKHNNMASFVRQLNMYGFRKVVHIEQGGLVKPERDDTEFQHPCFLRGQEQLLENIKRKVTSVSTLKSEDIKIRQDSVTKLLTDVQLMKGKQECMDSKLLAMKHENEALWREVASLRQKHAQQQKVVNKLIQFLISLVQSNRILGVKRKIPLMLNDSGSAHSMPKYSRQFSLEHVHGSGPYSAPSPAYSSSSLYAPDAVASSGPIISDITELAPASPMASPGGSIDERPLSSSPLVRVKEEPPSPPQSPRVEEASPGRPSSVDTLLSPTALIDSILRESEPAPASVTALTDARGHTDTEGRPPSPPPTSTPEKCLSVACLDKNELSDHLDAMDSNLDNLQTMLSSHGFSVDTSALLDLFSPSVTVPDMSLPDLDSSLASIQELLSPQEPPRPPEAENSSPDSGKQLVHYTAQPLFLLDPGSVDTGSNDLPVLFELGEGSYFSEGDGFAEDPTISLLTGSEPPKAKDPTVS
ELF4, sequence (Q99607 whole entry): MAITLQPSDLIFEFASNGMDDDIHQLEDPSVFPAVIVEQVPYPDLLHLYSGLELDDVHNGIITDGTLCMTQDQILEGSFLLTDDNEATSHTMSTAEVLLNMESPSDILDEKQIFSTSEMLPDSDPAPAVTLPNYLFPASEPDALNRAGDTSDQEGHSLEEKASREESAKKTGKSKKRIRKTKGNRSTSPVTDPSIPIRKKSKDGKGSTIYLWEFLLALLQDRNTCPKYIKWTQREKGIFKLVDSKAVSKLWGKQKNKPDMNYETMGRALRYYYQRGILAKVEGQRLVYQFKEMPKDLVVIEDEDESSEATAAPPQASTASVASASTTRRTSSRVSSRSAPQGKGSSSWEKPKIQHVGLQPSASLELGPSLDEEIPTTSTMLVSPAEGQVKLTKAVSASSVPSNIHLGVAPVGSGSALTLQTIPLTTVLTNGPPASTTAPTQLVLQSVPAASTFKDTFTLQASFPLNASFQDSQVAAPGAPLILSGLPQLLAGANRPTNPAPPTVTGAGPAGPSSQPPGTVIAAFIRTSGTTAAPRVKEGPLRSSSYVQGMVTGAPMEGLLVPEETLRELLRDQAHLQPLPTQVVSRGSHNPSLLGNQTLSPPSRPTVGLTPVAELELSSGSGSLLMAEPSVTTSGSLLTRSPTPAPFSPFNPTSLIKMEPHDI

Row | Sequence | binding signal [1] | binding signal [2] | binding signal [3] | binding signal [4] | binding signal [5] | binding signal [6] | binding signal [7] | binding signal [8] | binding signal [9] | binding signal [10] | binding signal [11] | binding signal [12] | binding signal [13] | binding signal [14] | binding signal [15] | binding signal [16] | binding signal [17] | binding signal [18]
1 | AAAGTT | 1.07 fold enrichment (6-mer frequency, TF over GST control) | 1.05 fold enrichment (6-mer frequency, TF over GST control) | 1.13 fold enrichment (6-mer frequency, TF over GST control) | 1.02 fold enrichment (6-mer frequency, TF over GST control) | 1.08 fold enrichment (6-mer frequency, TF over GST control) | 1.1 fold enrichment (6-mer frequency, TF over GST control) | 1.07 fold enrichment (6-mer frequency, TF over GST control) | 1.16 fold enrichment (6-mer frequency, TF over GST control) | 1.17 fold enrichment (6-mer frequency, TF over GST control) | 1.01 fold enrichment (6-mer frequency, TF over GST control) | 1.16 fold enrichment (6-mer frequency, TF over GST control) | 1.43 fold enrichment (6-mer frequency, TF over GST control) | 1.03 fold enrichment (6-mer frequency, TF over GST control) | 1.14 fold enrichment (6-mer frequency, TF over GST control) | 1.19 fold enrichment (6-mer frequency, TF over GST control) | 1.1 fold enrichment (6-mer frequency, TF over GST control) | 1.22 fold enrichment (6-mer frequency, TF over GST control) | 1.07 fold enrichment (6-mer frequency, TF over GST control)
2 | TCCCAA | 1.14 fold enrichment (6-mer frequency, TF over GST control) | 1.2 fold enrichment (6-mer frequency, TF over GST control) | 1.25 fold enrichment (6-mer frequency, TF over GST control) | 1.28 fold enrichment (6-mer frequency, TF over GST control) | 1.3 fold enrichment (6-mer frequency, TF over GST control) | 1.31 fold enrichment (6-mer frequency, TF over GST control) | 1.2 fold enrichment (6-mer frequency, TF over GST control) | 1.15 fold enrichment (6-mer frequency, TF over GST control) | 1.28 fold enrichment (6-mer frequency, TF over GST control) | 1.17 fold enrichment (6-mer frequency, TF over GST control) | 1.2 fold enrichment (6-mer frequency, TF over GST control) | 1.11 fold enrichment (6-mer frequency, TF over GST control) | 1.17 fold enrichment (6-mer frequency, TF over GST control) | 1.24 fold enrichment (6-mer frequency, TF over GST control) | 1.09 fold enrichment (6-mer frequency, TF over GST control) | 1.16 fold enrichment (6-mer frequency, TF over GST control) | 1.23 fold enrichment (6-mer frequency, TF over GST control) | 1.2 fold enrichment (6-mer frequency, TF over GST control)
